Source: PubChem BioAssay
Shown are actives, neighbours in structure and some others; about 32% of the full set was active somewhere.
CYP2C9 inh = inhibitors of human CYP2C9; CYP2C9 Supersomes, luciferin-H conversion, luminescence; inhibition, % at 5 µM; hit rate 20% among 96,000; AID 777;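 active = blocking of liver enzyme CYP2C9 beyond about 50% at 5 µM, limit read from the data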
PostGolgi ctrl = inhibits growth of the yeast control strain; inhibition, % at 10 µM; hit rate 5% among 98,000; efflux-deficient yeast background strain, growth absorbance A615, 16 h; AID 738
CYP2C9 act = increases human cytochrome P450 2C9 activity; activation factor at 5 µM; recombinant CYP2C9, luciferin-H conversion, luminescence; stronger effect = higher value; factor 1 = untreated enzyme, 0 = blocked; hit rate 1.4% among 96,000; P11712;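 active = activation factor of 2 or more for CYP2C9 at a 5 µM dose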
CYP2C19 inhib = human CYP2C19 inhibition | AID 778 | CYP2C19 Supersomes, luciferin-H EGE luminescence, 30 min | P33261 | hit rate 21% among 96,000 | inhibition, % at 5 µM;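 active = CYP2C19 inhibition above a set limit at 5 µM in the primary screen, cut at about 50% in these data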
Target sequence (P33261 whole entry, looked up): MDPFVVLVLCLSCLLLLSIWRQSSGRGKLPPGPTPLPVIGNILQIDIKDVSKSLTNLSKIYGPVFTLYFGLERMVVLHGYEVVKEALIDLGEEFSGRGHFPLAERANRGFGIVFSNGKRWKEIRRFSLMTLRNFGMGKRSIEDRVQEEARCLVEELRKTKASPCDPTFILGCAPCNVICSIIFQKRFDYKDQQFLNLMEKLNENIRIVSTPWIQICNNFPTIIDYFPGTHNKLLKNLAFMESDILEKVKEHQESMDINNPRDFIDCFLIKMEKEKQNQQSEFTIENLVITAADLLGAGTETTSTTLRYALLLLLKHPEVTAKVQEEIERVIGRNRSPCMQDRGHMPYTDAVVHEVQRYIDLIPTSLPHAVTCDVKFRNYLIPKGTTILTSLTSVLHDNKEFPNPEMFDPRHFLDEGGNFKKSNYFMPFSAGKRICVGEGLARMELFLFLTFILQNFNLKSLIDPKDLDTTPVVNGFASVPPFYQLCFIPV
CYP2C19 act = increases human CYP2C19 enzyme activity; 96,000 tested, under 10 active; AID 1025; recombinant CYP2C19, luciferin-H EGE luminescence; stronger effect = higher value; 0 = fully inhibited enzyme, 1 = untreated enzyme; activation factor at 5 µM;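 active = activation factor of at least 2 at 5 µM in the primary screen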
PostGolgi yeast = growth inhibition of a yeast mutant, post-Golgi transport screen; post-Golgi transport phenotypic cell assay; inhibition, % at 10 µM; hit rate 0.9% among 98,000; AID 739;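 also: yeast cells grown in 1536-well plates; yeast grown about 18 h at 30C before absorbance read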
Large screens that a line does not name were inactive. Rule as the data show it, unless noted: active = inhibition above about 30%; inactive = the rest.

CCN(CC(=O)Nc1ccccc1C(=O)OC)S(=O)(=O)c1ccccc1	CYP2C19 inhib 80
CC(=O)Nc1cc(C(C)(C)C)c(O)c(C(C)(C)C)c1	CYP2C9 inh 88.4, PostGolgi ctrl 32.9
Cc1ccc(-c2nc3ncccn3c2Nc2ccc3c(c2)OCCO3)cc1	none
CCCCC(C(=O)NC(=O)NCc1ccccc1)N1C(=O)c2ccccc2C1=O (stereo not given)	none
Cc1cc(NC(=O)C2CC(c3ccc(F)cc3)=NO2)n(-c2ccccc2)n1 (stereo not given)	CYP2C19 inhib 68.1
CCCCSC1=C(C#N)C(c2ccccc2C)C(C(=O)OCC)C(=O)N1 (stereo not given)	CYP2C9 inh 66, CYP2C19 inhib 61
Cn1c(N)c(C(=O)CCl)c(=O)n(C)c1=O	none
Cc1ccc(/C(O)=C2\C(=O)C(=O)N(c3cc(C)on3)C2c2cccc(Br)c2)cc1 (stereo not given)	none
Cc1noc(C)c1COC(=O)C1CC(O)CN1S(=O)(=O)c1ccc(Cl)cc1 (stereo not given)	CYP2C19 inhib 71.2
Cc1oc2nc(SCCCC(=O)NCCO)nc(N)c2c1C	none
CCOc1ccc(C(=O)N[C@H](C(=O)O)C(C)C)cc1	none
CCOC(=O)c1c(C)oc2c1c(C(c1ccncc1)N1CCOCC1)c(O)c1ccccc12 (stereo not given)	CYP2C9 inh 97.4, CYP2C19 inhib 97.7
Cc1ccccc1OCC(O)Cn1c(=N)n(CCN2CCOCC2)c2ccccc21 (stereo not given)	CYP2C9 inh 57
Cn1c(CN2CCCCC2)nc2cc(NS(=O)(=O)c3ccc(Cl)cc3)ccc21	CYP2C9 inh 67
CCOc1cc(C(=S)N2CCCCC2)ccc1OS(=O)(=O)c1ccc(Br)cc1	CYP2C9 inh 69.1, CYP2C19 inhib 56.1
c1ccc(C2=Nc3ccccc3SC2c2nc3ccccc3[nH]2)cc1 (stereo not given)	none
CC(C)C(O)(C#CCN1CCCCC1)c1ccccc1 (stereo not given)	CYP2C19 inhib 72
CC1N/C(=C\C(=O)c2ccccc2)N(O)C1(C)C (stereo not given)	none
Cc1noc(C)c1S(=O)(=O)N1CCCC(C(=O)Nc2cccnc2)C1 (stereo not given)	none
COC(=O)CC1C(=O)NCCN1C(=O)NC1CCCCC1 (stereo not given)	none
CCOC(=O)C1C(=O)NC(SCC(=O)OC)=C(C#N)C1c1ccccc1OCC (stereo not given)	CYP2C19 inhib 68
Cn1cccc1C(=S)N=P(C1CCCCC1)(N1CCOCC1)N1CCOCC1	none
COC(=O)c1[nH]c2c(c1C)C(=O)CC(c1cc(OC)ccc1OC)C2 (stereo not given)	none
COc1ccc(-n2c(C)cc(SC)c(C(C)=O)c2=S)cc1	none
Cn1c(=O)c2c3c(sc2n2c(SCC(N)=O)nnc12)CC(C(C)(C)C)CC3 (stereo not given)	CYP2C19 inhib 58
Cc1c(NC(=O)C2(c3ccccc3)CCCC2)c(=O)n(-c2ccccc2)n1C	none
CCc1nnc(SCC(=O)Nc2ccc(C(C)=O)cc2)nc1CC	CYP2C19 inhib 74.1 (no result: PostGolgi ctrl, PostGolgi yeast)
COC(=O)C1=C(N)Oc2c(oc(CO)cc2=O)C1c1ccccc1F (stereo not given)	none
CC(=O)C1=C(O)C(=O)N(c2nccs2)C1c1ccccc1 (stereo not given)	none
CCCC(=O)C1=C(O)C(C(=O)OC)C(C)(C)CC1=NC (stereo not given)	none
CCN1CCN(c2nc3ccccc3nc2C(C#N)S(=O)(=O)c2ccc(C)cc2)CC1 (stereo not given)	none
CCCN1/C(=C(/C#N)C2=NS(=O)(=O)c3ccccc32)N(C)c2ccccc21	none
CCOC(=O)c1cnc(SCC(=O)Nc2cc(OC)ccc2OC)nc1N	none
Fc1ccc(Sc2nc(-c3ccccc3)nnc2C(F)(F)F)cc1	PostGolgi ctrl 72
N#CCc1ccc(NS(=O)(=O)c2cccs2)cc1	CYP2C9 inh 72, CYP2C19 inhib 86 (no result: PostGolgi ctrl, PostGolgi yeast)
CCCCOCCCn1cnc2c([nH]c3cc(OC)ccc32)c1=O	none
COc1ccc(NC(=O)CC2C(=O)N(c3ccc(Cl)cc3)C(=S)N2CCc2ccncc2)cc1 (stereo not given)	CYP2C9 inh 96.7, CYP2C19 inhib 87.7
CN1CCN(C(=O)c2ccccc2NC(=O)Cc2ccccc2)CC1	none
O=C(NC12CC3CC(CC(C3)C1)C2)N1CCN(c2nc(-c3ccccc3)cs2)CC1	PostGolgi ctrl 42
Cc1cc(C)cc(Oc2nc(-c3ccccc3)cc(C)c2S(C)(=O)=O)c1	CYP2C9 inh 89, PostGolgi ctrl 45, CYP2C19 inhib 52
Cn1c(CC2C(=O)Nc3ccc(Br)cc32)nc2ccccc2c1=O (stereo not given)	CYP2C9 inh 82
O=C(c1n[nH]c2c1CCCC2)n1ccnc1	CYP2C9 inh 52.5
CC(=O)Nc1ccc(S(=O)(=O)NC(C(=O)O)C2=CCC=CC2)cc1 (stereo not given)	none
CCN(CC)c1ccc(NC(=O)COC(=O)c2ccc3ccccc3n2)cc1	none
O=C(Cc1cccs1)Nc1nc(-c2ccccc2)cs1	CYP2C9 inh 61, CYP2C19 inhib 51
O=C(NC(=Nc1ccccc1)N1CCOCC1)Nc1ccccc1	CYP2C9 inh 56, CYP2C19 inhib 55
NC(=O)c1cc(N)ccc1N1CCCC1	PostGolgi ctrl 31.8
COC(=O)CN1C(=S)N(Cc2ccccc2)C(=O)C1CC(=O)Nc1ccc(Br)cc1 (stereo not given)	PostGolgi ctrl 78.9
N/C(COc1ccccc1)=N\NC(=O)c1cccnc1Oc1ccccc1	none
Cc1ccc(C2CC(=O)NC(SCCC(C)C)=C2C#N)cc1 (stereo not given)	CYP2C9 inh 56
COc1ccc2occ(C(C)=O)c2c1	none
COc1ccc(N2CCN(C(=O)c3ccc(CS(=O)(=O)c4ccc(OC)cc4)o3)CC2)cc1	CYP2C9 inh 78
COc1cc(C)nc(NS(=O)(=O)c2ccc(C)cc2)n1	none
CC1CN(CC(O)COc2ccc(C(C)C)cc2)CC(C)O1 (stereo not given)	PostGolgi yeast 59
O=C(CSc1ncc(-c2ccc(F)cc2)n1Cc1ccco1)Nc1ccc2c(c1)OCO2	CYP2C9 inh 73, PostGolgi ctrl 31
CNC(=S)NNC(=O)Cc1ccc(OC)c(OC)c1	none
CCn1ncc(/C=N/NS(=O)(=O)c2ccc(Cl)cc2)c1C	CYP2C9 inh 88.3, CYP2C19 inhib 66.6
Cc1ccc(S(=O)(=O)Nc2nc(C)c(NC(=O)Nc3ccc(Cl)cc3Cl)s2)cc1	CYP2C9 inh 61.0, PostGolgi ctrl 41.2
CC(NC(=O)c1ccco1)c1ccc2c(c1)OCCO2 (stereo not given)	none (no result: CYP2C9 inh, CYP2C9 act, CYP2C19 inhib, CYP2C19 act)
O=C1c2ccccc2NC(c2ccc(O)cc2)N1Cc1ccco1 (stereo not given)	CYP2C9 inh 60.0
Cc1cc(C)n2[nH]c(=O)c(N=Nc3ccccc3)c2n1	none
O=C(Nc1ccncc1)c1cncc(Br)c1	CYP2C19 inhib 87
CCN(CC)C(=O)COc1cccc2ccccc12	CYP2C9 act 3.7, CYP2C19 inhib 93.0 (no result: PostGolgi ctrl, PostGolgi yeast)
